# The list is not random: actives were taken first. Their share in the collection is about 1.2%.
# PKA-R2B activ: activators of human PKA-R2B complex; P22694+P31323; activation, % at 11.4 µM; PKA-R2B holoenzyme dissociation, Cy5-IP20 fluorescence polarization; R2B truncated from residue 108, S112A mutant; 0% DMSO only, 100% 113 µM cGMP; AID 504700; hit rate 0.079% among 340,000;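 active = activation above a cutoff set at the mean over all compounds plus 3 SD, cut at about 18% in these data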;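 also: higher means more holoenzyme dissociation and a rise in polarization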
# PKA-R1A activ: activates the PKA-R1A holoenzyme complex | P00514+P68181 | PKA-R1A dissociation, Cy5-IP20 fluorescence polarization; scaled: DMSO 0%, 113 µM cGMP 100% | activation, % at 11.4 µM | hit rate 0.083% among 340,000;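 active = percent activation above the mean of all tested compounds plus 3 SD, cut at about 19% in these data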;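 also: higher means more PKAc released from R1A so a rise in polarization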
# NR1D1 modulator: modulators of human Rev-erb alpha DNA binding | Rev-erbα–FITC-DNA binding, fluorescence polarization, 90 min | P20393 | hit rate 0.79% among 370,000 | activity, % at 10 µM;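 active = activity above about 14%, limit read from the data; passing the limit was not always enough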;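 also: 0% = DMSO wells with 35 nM protein and 100% = DMSO wells with 750 nM protein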
# Target sequence (P20393 whole entry, looked up): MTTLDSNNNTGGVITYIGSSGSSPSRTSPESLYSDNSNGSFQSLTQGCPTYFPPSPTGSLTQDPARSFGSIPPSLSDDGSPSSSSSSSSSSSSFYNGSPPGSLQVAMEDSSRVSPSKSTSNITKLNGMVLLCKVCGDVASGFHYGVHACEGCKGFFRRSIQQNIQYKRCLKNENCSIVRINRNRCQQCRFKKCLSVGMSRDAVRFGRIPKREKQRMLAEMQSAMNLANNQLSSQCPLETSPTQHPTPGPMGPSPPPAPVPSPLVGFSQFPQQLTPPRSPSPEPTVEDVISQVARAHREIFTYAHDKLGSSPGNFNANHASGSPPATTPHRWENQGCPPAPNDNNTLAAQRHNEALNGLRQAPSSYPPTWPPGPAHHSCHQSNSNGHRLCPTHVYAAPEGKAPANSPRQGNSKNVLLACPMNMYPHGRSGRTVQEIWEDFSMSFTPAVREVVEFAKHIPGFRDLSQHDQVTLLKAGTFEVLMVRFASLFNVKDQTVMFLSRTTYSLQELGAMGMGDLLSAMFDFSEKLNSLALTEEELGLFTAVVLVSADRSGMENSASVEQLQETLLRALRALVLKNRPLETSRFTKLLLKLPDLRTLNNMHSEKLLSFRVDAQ
# PG9 binder: PG9 antibody binding by small molecule | TR-FRET gp120-PG9 antibody binding | inhibition, % at 6.7 µM | hit rate 0.43% among 360,000; in the data active = inhibition above about 8.5%
# NR1D1 mod conf: Rev-erb alpha (human) modulation, hit confirmation; shares compounds with NR1D1 modulator; Rev-erb alpha FITC-DNA binding, fluorescence polarization, 90 min; activation, % at 25 µM; hit rate 61% among 3,000;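 active = activation at or above a set limit, or at least 3 SD above the negative control mean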;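 also: 0% = 35 nM protein with DMSO and 100% = 750 nM protein high control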
# RORg counter: affects RORgamma DNA binding in a Rev-erb alpha counter-screen. purified RORgamma protein-FITC-DNA binding, fluorescence polarization. shares compounds with NR1D1 modulator. AID 1259320. IC50, µM. hit rate 8% among 910;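 active = Compounds whose fitted half-maximal concentration for disrupting protein-DNA binding is below 10 micromolar; the record names Rev-erb in its text, so the target is in doubt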
# * marks the source's active call; other numbers are inactive results; i = inactive; . = not tested or not shown.
SMILES,PKA-R2B activ,PKA-R1A activ,NR1D1 modulator,PG9 binder,NR1D1 mod conf,others
COc1ccc(-c2c(C)nc(N)nc2-c2ccc(OCc3ccc(C)cc3)cc2O)cc1OC,-6.5,-7.6,123.5*,-1.9,84.8*,RORg counter=>40
CCCCCCCCNS(=O)(=O)CC1NCc2cc(OC)ccc21 (stereo not given),.,.,6.4,.,.,
CC1(C)O[C@@H]2CC3C4CCC5=CC(=O)C=C[C@]5(C)C4[C@@H](O)C[C@]3(C)[C@]2(C(=O)CO)O1 (stereo not given in full),.,.,-7.4,.,.,
CC(=O)N1CCN(C(=O)CSc2nc3cccnc3n2C)CC1,.,.,4.0,.,.,
COCCNc1nc(NCc2ccccc2)nc2ccsc12,.,.,4.8,2.3,.,
COc1cc(-c2nn3c(COc4ccccc4)nnc3s2)cc(OC)c1OC,-4.2,1.9,44.5*,4.0,43.6*,RORg counter=i
O=C(NCc1ccccc1)C(c1cccc2ccccc12)n1c(=O)c(-c2ccccc2)nc2ccccc21 (stereo not given),.,.,24.2*,-1.0,46.3*,RORg counter=i
CC(=O)c1cccc(S(=O)(=O)N2CCN(c3nc4cc(C)cc(C)c4cc3C#N)CC2)c1,3.6,-15.1,174.3*,-0.5,137.4*,
O=C(Nc1ccc(F)cc1)OCc1cn(Cc2ccc(C(F)(F)F)cc2)nn1,.,.,4.5,.,.,
COc1ccc(C#Cc2ccc(C3=CC(=O)CC(C)(C)C3=O)cc2)cc1,0.5,-9.1,153.0*,4.5,50.8*,RORg counter=>40
CCOc1ccc(/C(O)=C2/C(=O)C(=O)N(CCN(CC)CC)C2c2cccs2)cc1 (stereo not given),-5.4,9.4,18.9,0.5,.,
COCCCNC(=O)c1ccc(Cn2c(=O)c3ccccc3n(Cc3ccc(Br)cc3)c2=O)cc1,.,.,4.6,.,.,
Cc1cccc(-c2nnc(SCC(=O)c3ccc(F)cc3)n2C)c1,.,.,3.0,.,.,
COc1ccc(-c2cn(-c3ccc(C)cc3C)c(=S)[nH]2)cc1OC,-2.9,-9.4,23.1*,0.6,-1.5,
O=c1c2ccccc2nc2sc3ccccc3n12,0.9,-13.2,21.6*,-1.1,32.3*,RORg counter=>40
CCCCN(C)C(=O)CNc1nnnn1-c1ccccc1,.,.,-1.8,.,.,
Cc1csc(NC(=O)c2cc3c(C)nn(Cc4ccccc4Cl)c3s2)n1,3.2,7.1,22.1*,2.0,16.7*,
Cc1csc(NC(=O)c2cccs2)n1,-4.6,-3.3,1.9,-1.6,.,
Cn1c2ccccc2n2c(=O)c(Cl)c(-c3ccccc3)c(C#N)c12,-8.9,-1.2,41.1*,0.4,33.2*,RORg counter=i
Cc1ccc(-c2nnn3c2nc(Cl)c2ccccc23)cc1,-2.7,-9.1,-1.6,-0.2,.,
Cc1c(Cl)cc(C(C)C)c(O)c1CN1CCOCC1,2.5,-3.8,42.4*,1.0,43.0*,RORg counter=>40
CC(=O)CC[C@H]1CC[C@]2(CCCN(C(=O)C3CCCC3)C2)O1,.,.,-4.7,.,.,
COc1cccc(-c2cc(=O)c3cc(NC(=O)c4ccccc4)ccc3[nH]2)c1,3.8,-4.9,26.1*,-13.6,10.0,
CCOC(=O)C1Nc2c(F)cc(C)cc2C2c3ccccc3CC12 (stereo not given),-14.1,4.4,108.9*,-2.6,44.0*,
CCCCNC(=O)C1CCCN1C(=O)Nc1cc(Cl)cc(Cl)c1 (stereo not given),.,.,4.0,.,.,
SMILES,PKA-R2B activ,PKA-R1A activ,NR1D1 modulator,PG9 binder,NR1D1 mod conf,others
Cc1cc(=O)oc2cc(OCC3CC(c4ccc(Br)cc4)=NO3)ccc12 (stereo not given),-7.5,9.9,55.2*,1.1,46.4*,RORg counter=2.11*
COc1cc2c(C)nc3c(c(C)nn3-c3ccccc3)c2cc1OC,-3.2,-0.7,20.8*,-1.0,-2.9,
COc1ccc(C(=O)Nc2ccc(-c3n[nH]c(=S)o3)cc2)cc1OC,-4.9,-8.4,5.4,0.5,.,
O=C(CSc1nnc(-c2cccs2)o1)c1ccc2c(c1)OCO2,.,.,114.8*,.,134.0*,RORg counter=>40
CCOC(=O)c1sc2ccc(S(=O)(=O)N3CC(C)CC(C)C3)cc2c1N (stereo not given),2.8,-4.3,27.8*,-1.0,18.2*,
COc1ccccc1NC(=O)c1sc2nc3n(c(=O)c2c1C)CCC3,-3.7,-9.9,42.6*,0.8,29.2*,
O=c1[nH]c(CCl)nc2cc(-c3ccc(F)cc3)sc12,5.2,1.7,6.3,-0.2,.,
CN=C1S/C(=C/c2cc(C)n(-c3cc(C)ccc3OC)c2C)C(=O)N1C,.,.,1.6,.,.,
C[C@H]1[C@H](NC(=O)c2ccc(C(C)(C)C)cc2)CC[C@@]23CCCN2C(=O)CCC[C@@H]13,.,.,1.5,.,.,
CCOC(=O)c1c(-c2ccccc2)csc1NC(=O)/C(C#N)=C\c1ccc(O)c(OC)c1,-9.7,-5.5,41.9*,-1.8,11.8*,
O=C(NC1CCCCN(Cc2cccc(F)c2)C1=O)c1ccc(F)cc1 (stereo not given),.,.,-3.8,.,.,
Cc1nc(N2CCN(c3ccccn3)CC2)c2c(C)c(C(=O)Nc3ccc(Br)cc3C)sc2n1,-5.6,6.1,40.2*,1.1,-13.2,
N#CCCn1c(-c2nonc2NC(=O)c2ccccc2Cl)nc2ccccc21,-3.7,-7.3,77.2*,-1.9,22.3*,
COc1ccccc1-c1ccc2c(c1)C(C)(Cc1cccc(F)c1)C(=O)N2 (stereo not given),.,.,63.5*,-1.2,88.0*,RORg counter=>40
N#CCC[C@H]1CC[C@]2(CCCN(Cc3ccccc3)C2)O1,.,.,1.4,.,.,
O=C(NCc1ccco1)c1sc2cc(Cl)ccc2c1Cl,11.6,-0.4,-0.1,0.4,.,
Cc1ccc(NC(=O)CSc2nnc(-c3cccnc3)n2Cc2ccco2)c(C)c1,.,.,0.7,.,.,
CCC(=O)N1CCC1(C)C(=O)Nc1cnc2ccccc2c1 (stereo not given),.,.,17.4*,0.4,-1.8,
Cn1c(Cc2cccs2)nnc1SCC(=O)Nc1ccc2c(c1)OCO2,.,.,4.5,.,.,
CCOC(=O)c1sc2nc(C)nc(Nc3ccc(OC)cc3)c2c1C,7.8,13.2,31.4*,1.6,13.1,
CCC(=O)c1cn(CC(=O)Nc2c(C)cccc2C)c2ccccc12,15.0,-5.0,-2.8,3.8,.,
COC(=O)c1ccc(Cn2ccc3ccc(-c4ccc5ccn(C(=O)c6ccccc6OC)c5c4)cc32)cc1,.,.,47.0*,.,71.6*,RORg counter=>40
COc1ccccc1C(=O)N1CCN(c2nc3cc(C)cc(C)c3cc2C#N)CC1,4.9,4.2,0.4,0.5,.,
Cc1ccc(C)c(OCCC(=O)NCCc2ccc(Cl)cc2)c1,-0.5,-3.6,22.7*,3.9,26.6*,
CCOc1ccc(/C(O)=C2/C(=O)C(=O)N(CCCn3ccnc3)C2c2cccs2)cc1Cl (stereo not given),8.8,6.9,48.2*,8.0,46.6*,
O=C(CCCOc1ccc(Cl)cc1Cl)NNC(=O)c1ccc(NC(=O)c2ccccc2)cc1,-14.9,-3.6,73.8*,1.6,99.0*,RORg counter=>40
